Data as given in PubChem BioAssay (Tox21).
Inconclusive results are not listed. Entries that show only a call come without a potency. Calls of active or inactive are those of the source. Unless noted, calls come from the whole dose curve; as a rule, active = well fitted curve in the direction sought with a large enough effect in the repeat runs; inconclusive = weak or mixed curves; inactive = no such curve, though single readings can be large; an effect the other way counts as inactive or inconclusive.

Columns and labels:
[1] = A CellTox Green Cytotoxicity Assay to monitor cytotoxicity in HepG2 cells - 0 hour (AID 1224882); note: nearly all actives have a fitted effect of over 35% in size
In short: (§1)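 Nonlytic assay: viable cells exclude the dye, so fluorescence scales with cell death. HepG2 at 600 cells/well, compounds added after 5 h, signal read across 40 h.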

[2] = A CellTox Green Cytotoxicity Assay to monitor cytotoxicity in HepG2 cells - 32 hour (AID 1224883); note: nearly all actives have a fitted effect of over 50% in size; note: potency is the fitted concentration of half-maximal effect
In short: as §1

[3] = A CellTox Green Cytotoxicity Assay to monitor cytotoxicity in HEK293 cells - 8 hour (AID 1224884); note: nearly all actives have a fitted effect of over 35% in size
In short: (§2)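 Seeding of HEK293 cells together with cytotoxicity dye preceded a 5 h incubation at 37 C/5% CO2. Test compounds in DMSO were then added and fluorescence monitored across 40 h.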

[4] = qHTS RealTime-Glo MT Cell Viability Assay in HepG2 cells - 16 hour (AID 1224885); note: nearly all actives have a fitted effect of over 50% in size
In short: (§3)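 qHTS, HepG2, 600 cells/well, RealTime-Glo (NanoLuc + prosubstrate) added with cells; 5 h preincubation; DMSO compound addition; 37 C; luminescence at 0/8/16/24/32/40 h.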

[5] = qHTS RealTime-Glo MT Cell Viability Assay in HEK293 cells - 8 hour (AID 1224887); note: top concentration of the series differs between compounds; nearly all actives have a fitted effect of over 50% in size
In short: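 Tox21 screen in HEK293 using RealTime-Glo MT chemistry, with cells and reagent co-dispensed. Luminescence proportional to viable cell number was captured at intervals during 40 h compound exposure at 37 C.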

[6] = A CellTox Green Cytotoxicity Assay to monitor cytotoxicity in HEK293 cells - 16 hour (AID 1224888); note: nearly all actives have a fitted effect of over 35% in size
In short: as §2

[7] = qHTS RealTime-Glo MT Cell Viability Assay in HepG2 cells - 0 hour (AID 1224889); note: nearly all actives have a fitted effect of over 50% in size
In short: as §3

[8] = A CellTox Green Cytotoxicity Assay to monitor cytotoxicity in HepG2 cells - 8 hour (AID 1224890); note: nearly all actives have a fitted effect of over 45% in size
In short: as §1

[9] = qHTS assay to identify small molecule antagonists of the estrogen receptor alpha (ER-alpha) signaling pathway using the BG1 cell line in the presence of 0.1 nM 17-beta-estradiol - cell viability counter screen (AID 1259241); note: nearly all actives have a fitted effect of over 40% in size
In short: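 VM7Luc4E2 cells (endogenous ER-alpha, 4×ERE-luciferase), hormone-starved 5 days in charcoal-stripped FBS, were treated with compounds plus 0.1 nM 17beta-estradiol for 22 hr at 37C; viability read in same wells as CellTiter-Fluor live-cell protease fluorescence.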

[10] = qHTS assay to identify small molecule antagonists of the androgen receptor (AR) signaling pathway using the MDA cell line in the presence of 0.5 nM R1881 - cell viability counter screen (AID 1259242); note: nearly all actives have a fitted effect of over 45% in size
In short: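 R1881 at 0.5 nM final stimulated MDA-kb2 cells during 16 hr compound treatment at 37C. Cytotoxicity read: CellTiter-Fluor fluorescence after 30 min.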

[11] = molecular target: Estrogen receptor (Homo sapiens) (UniProt P03372); assay: qHTS assay to identify small molecule antagonists of the estrogen receptor alpha (ER-alpha) signaling pathway using the BG1 cell line in the presence of 0.1 nM 17-beta-estradiol (AID 1259244); note: nearly all actives have a fitted effect of over 50% in size
Estrogen receptor (Homo sapiens), sequence (P03372 whole entry, looked up): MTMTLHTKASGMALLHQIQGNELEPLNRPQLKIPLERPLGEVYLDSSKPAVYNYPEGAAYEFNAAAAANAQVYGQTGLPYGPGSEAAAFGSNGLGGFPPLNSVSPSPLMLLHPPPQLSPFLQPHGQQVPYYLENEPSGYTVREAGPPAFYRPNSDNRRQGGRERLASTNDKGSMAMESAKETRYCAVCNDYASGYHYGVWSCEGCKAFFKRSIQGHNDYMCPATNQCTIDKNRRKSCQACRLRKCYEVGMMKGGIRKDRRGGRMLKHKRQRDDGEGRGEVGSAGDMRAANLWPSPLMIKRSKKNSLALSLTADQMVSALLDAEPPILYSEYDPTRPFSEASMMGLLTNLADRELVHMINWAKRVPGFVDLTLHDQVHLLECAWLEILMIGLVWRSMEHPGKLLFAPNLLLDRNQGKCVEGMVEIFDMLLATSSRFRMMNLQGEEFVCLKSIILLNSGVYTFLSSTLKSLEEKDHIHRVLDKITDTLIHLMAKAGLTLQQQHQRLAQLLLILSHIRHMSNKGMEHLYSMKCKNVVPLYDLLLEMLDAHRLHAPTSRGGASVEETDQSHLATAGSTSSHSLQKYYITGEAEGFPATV
In short: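 VM7Luc4E2; 4xERE-luciferase; 0.1 nM E2 final; 22 h co-incubation, 37C; ONE-Glo luminescence after 30 min at room temperature.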

[12] = qHTS assay to identify small molecule phospholipidosis (PLD) inducers (AID 1259344; active = well fitted curve in the direction sought with a large enough effect; an effect the other way counts as inactive or inconclusive)
In short: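 HepG2 cells on collagen I, attached 4 h at 37 C, were co-treated with compound and LipidTOX Red dye for 24 h at 37 C, then fixed with paraformaldehyde plus Hoechst 33342 and imaged by high-content microscopy for phospholipid accumulation.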

[13] = qHTS assay to identify small molecule HDAC inhibitors (AID 1259364); note: potency is the fitted concentration of half-maximal effect;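 note: wild-type HCT-116 cells with endogenous class I/II HDAC activity; nearly all actives have a fitted effect of over 45% in size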
In short: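 Relative class I and II HDAC activity is taken from the luminogenic signal in HCT-116 cells, with compound exposure 2 hr and reagent development 30 min at room temperature.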

[14] = qHTS assay to identify small molecule HDAC inhibitors - cell viability counter screen (AID 1259365)
In short: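 Wild-type HCT-116 cells were seeded at 1,500 per well, incubated overnight at 37 C, then exposed to compounds in DMSO for 2hr. Viability was read by CellTiter-Glo luminescence after 30min at room temperature.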

[15] = qHTS assay to identify small molecule agonists of the sonic hedgehog signaling (Shh) pathway - cell viability counter screen (AID 1259366); note: nearly all actives have a fitted effect of over 50% in size
In short: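 NIH/3T3-derived 3T3 Gli1-Luc cells (stable Gli1-responsive firefly luciferase reporter) were seeded, rested 4 hr at 37 C/5% CO2, then exposed to compounds in DMSO for 24 hr; viability was read by CellTiter-Fluor fluorescence in the same wells.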

[16] = qHTS assay to identify small molecule antagonists of the sonic hedgehog signaling (Shh) pathway - cell viability counter screen (AID 1259367); note: nearly all actives have a fitted effect of over 55% in size
In short: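 NIH/3T3-derived Gli1-Luc reporter cells (2,000 per well) rested 4 hr at 37 C, then received DMSO compounds plus conditioned medium. After 23 hr of treatment, CellTiter-Fluor was added for 1 hr at 37C and fluorescence read.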

[17] = qHTS assay to identify small molecule agonists of the sonic hedgehog signaling (Shh) pathway (AID 1259368; calls by dose curve; note: series mostly up to about 92 µM; nearly all actives have a fitted effect of over 15% in size)
In short: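 Mouse fibroblast (NIH/3T3) reporter cells with stably integrated Gli1-Luc were treated 24 hr with compound; firefly luciferase luminescence served as the read-out.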

[18] = qHTS assay to identify small molecule antagonists of the sonic hedgehog signaling (Shh) pathway (AID 1259369; calls by dose curve; note: nearly all actives have a fitted effect of over 45% in size; note: potency is the fitted concentration of half-maximal effect)
In short: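 Conditioned medium drives Shh signalling in 3T3Gli1-Luc cells; compounds in DMSO co-applied, 24hr at 37 C, then luciferase luminescence.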

[19] = qHTS RealTime-Glo MT Cell Viability Assay in HEK293 cells - 24 hour (AID 1224886)
In short: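 Assay medium contained NanoLuc luciferase plus cell-permeant prosubstrate, added with HEK293 cells at 600 cells/well. After 5 h at 37 C/5% CO2 compounds were added; plates stayed at 37 C for 40 h with serial luminescence reads.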

Row | SMILES | Potency [1] | Potency [2] | Potency [3] | Potency [4] | Potency [5] | Potency [6] | Potency [7] | Potency [8] | Potency [9] | Potency [10] | Potency [11] | Potency [12] | Potency [13] | Potency [14] | Potency [15] | Potency [16] | outcome [17] | Potency [18] | Potency [19]
1 | C[N+]1(CC2COC(c3ccccc3)(C3CCCCC3)O2)CCCCC1 (configuration not stated) | inactive | inactive | inactive | inactive | inactive | inactive | inactive | inactive | inactive | inactive | inactive | inactive | inactive | inactive | inactive | inactive | inactive | – | –
2 | Clc1ccc2c(c1)CCc1cccnc1C2=C1CCNCC1 | inactive | 23.9 µM (active) | inactive | inactive | inactive | inactive | inactive | – | inactive | inactive | inactive | – | inactive | inactive | – | – | inactive | 1.68 µM (active) | –
3 | Clc1ccc(Cn2c(CN3CCCC3)nc3ccccc32)cc1 | inactive | inactive | inactive | inactive | – | inactive | inactive | inactive | inactive | inactive | – | inactive | inactive | inactive | – | inactive | inactive | – | –
4 | O=C(OCCCCCCOC(=O)c1ccccc1)c1ccccc1 | inactive | inactive | inactive | inactive | – | inactive | inactive | inactive | inactive | inactive | inactive | – | inactive | – | inactive | – | inactive | 27.3 µM (active) | –
5 | COc1cc(Cl)ccc1Oc1ccc(Cl)cc1Cl | inactive | inactive | inactive | inactive | inactive | inactive | inactive | inactive | inactive | inactive | inactive | – | inactive | inactive | inactive | inactive | inactive | inactive | –
6 | COc1ccc(C(=O)c2ccc(OC)cc2O)c(O)c1 | inactive | inactive | inactive | inactive | – | – | inactive | – | inactive | inactive | inactive | – | 30.9 µM (active) | inactive | inactive | inactive | inactive | – | 24.7 µM (active)
7 | O=C1C(O)=C(O)C(=O)C(O)=C1O | inactive | inactive | inactive | inactive | inactive | inactive | inactive | – | inactive | inactive | inactive | inactive | inactive | inactive | inactive | inactive | inactive | inactive | –
8 | O=S(=O)(Oc1ccc(Cl)cc1)c1ccccc1 | inactive | inactive | inactive | inactive | – | inactive | inactive | inactive | inactive | inactive | inactive | – | – | inactive | inactive | inactive | inactive | inactive | –
